In assay [1] the target is Calcium and integrin-binding protein 1 (Homo sapiens) (UniProt Q99828). The assay is described as follows: Primary qHTS for Identification of Calcium Integrin Binding Protein 1 (CIB1) Competitor (AID 1508620). Also: top concentration of the series differs between compounds; % is scaled to controls: 0 for no effect and ±100 for the full control effect. The gist of the method: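 Fluorescence polarization competition: GST-tagged CIB1 (1 uM final) preincubated with compound 15 min at room temperature, then FITC-labelled alphaIIb peptide (100 nM final) added. After 15 min at room temperature, polarization read at Ex 480/Em 540.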
Background: In qHTS, concentration-response curves come from the screen itself.

In assay [2] the target is Glutathione peroxidase 1 (Homo sapiens) (UniProt P07203). The assay is described as follows: Primary qHTS Assay for Inhibitors of Recombinant Selenoprotein Glutathione Peroxidase 1 (GPX1) (AID 1845191). Also: nearly all actives have a fitted effect of over 65% in size. The gist of the method:
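GR-coupled assay: compounds preincubated 30 min at room temperature with GPX1, then reaction started with CHP; final 10 nM GPX1, 1 mM GSH, 0.5 mM CHP, 0.5 mM NADPH, 100 nM GR, 0.01% BSA, pH 7.5 Tris buffer. NADPH fluorescence (340/450 nm) read at 0 and 15 min.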

Assay [3] deals with Luciferin 4-monooxygenase (Photinus pyralis) (UniProt P08659). Nature of the assay: Primary firefly luciferase (FLuc) qHTS assay for identification of artifact compounds. (AID 1845220). Also: nearly all actives have a fitted effect of over 60% in size. The settings on record: outcome: dose series up to 54.1 µM unless noted. In short, it runs like this: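 Titrated compounds were incubated 15 min at RT, protected from light, with luciferin and ATP at 10 uM; reaction started with 10 nM FLuc, luminescence imaged at 5 min, and concentration-response fitted by Hill equation.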

Assay [4] is described as follows: Primary fluorescence-based thiol-reactive (MSTI) qHTS assay for identification of artifact compounds. (AID 1845221). Also: nearly all actives have a fitted effect of over 65% in size. Also: potency is read from the fitted curve at half-maximal effect. In short, it runs like this: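 Compounds were incubated 1 h at room temperature in the dark with the MSTI probe (4 uM) in PBS pH 7.4, 2% DMSO. Signals were normalized between Acetyl-MSTI and MSTI.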
Assay [5] deals with Nanoluciferase (engineered Oplophorus gracilirostris luciferase). The assay is described as follows: Primary Nanoluciferase (NLuc) qHTS assay for identification of artifact compounds. (AID 1845222).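 Also: NLuc secreted into diluted conditioned medium of S16 cells; 0% = DMSO and -100% = no enzyme.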 In short, it runs like this:
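qHTS format, against NLuc in S16 cell-conditioned medium. Nano-Glo substrate 1:100 was added after 15 min at room temperature. Luminescence was taken after a further 5 min.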

The nature of assay [6]: Primary redox qHTS assay for identification of artifact compounds. (AID 1845223).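 Also: 0% = DMSO and 100% = reference compound.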 The gist of the method:
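Amplex Red (25 uM) and HRP (250 mU/mL) in HBSS, with compounds for 15 min, then 250 uM DTT for 30 min, room temperature, dark. Fluorescence 525/598 nm read; normalized to DMSO and 10 uM DA3003; Hill fit.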

For the next assay, the system named is HaCat. The assay is described as follows: Cytotoxic Profiling of Annotated Libraries Using Quantitative High-Throughput Screening (AID 1296008). Also: nearly all actives have a fitted effect of over 60% in size. As to max response: % is scaled to controls: 0 for no effect and ±100 for the full control effect. The settings on record: Five cell lines viability, CellTiter-Glo ATP luminescence, 48-72 h; max response: hits give low values. In short, it runs like this: (§1)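 Cells exposed to compounds for 48 or 72 hr at 37 degrees Celsius. Viability read as ATP-coupled luminescence with CellTiter-Glo after 10 min at room temperature.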
Background: Cellular ATP, detected with luciferase, serves as a proxy for viable cell number.

A further assay relates to NIH3T3. The description is as above. The settings on record: Five cell lines viability, CellTiter-Glo ATP luminescence, 48-72 h; max response: hits give low values. The gist of the method: as §1
The test system of a further assay is C33A. Nature of the assay: Primary qHTS to identify gynecologic anti-cancer compounds using libraries of approved drugs and bioactive compounds (AID 1345084). Also: % is scaled to controls: 0 for no effect and ±100 for the full control effect; nearly all actives have a fitted effect of over 55% in size. The settings on record: Gynecologic cancer cell panel viability, ATPlite luminescence, 48 h; series mostly up to 57.5 µM. The gist of the method:
(§2)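 Luminescence from the ATPlite ATP-monitoring reagent indicates viable cell number; lower signal means cytotoxicity. Cells received compound 16 h after seeding and were exposed for 48 h across five concentrations.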

The next assay relates to CAOV3. The description is as above. The settings on record: Gynecologic cancer cell panel viability, ATPlite luminescence, 48 h; series mostly up to 57.5 µM. In short, it runs like this: as §2
Another assay relates to CASKI. The assay is described as above. The settings on record: Gynecologic cancer cell panel viability, ATPlite luminescence, 48 h; series mostly up to 57.5 µM. The gist of the method: as §2
The subject of a further assay is Es-2. The assay is described as above. Conditions: Gynecologic cancer cell panel viability, ATPlite luminescence, 48 h; series mostly up to 57.5 µM. In short, it runs like this:
as §2

The subject of another assay is Hek293T. The assay is described as above. The settings on record: Gynecologic cancer cell panel viability, ATPlite luminescence, 48 h, control line for the selectivity index; series mostly up to 57.5 µM. The gist of the method:
as §2

The next assay relates to JEG-3. The description is as above. Conditions: Gynecologic cancer cell panel viability, ATPlite luminescence, 48 h; series mostly up to 57.5 µM. The gist of the method:
as §2

The next assay has as its system OV90. The description is as above. The settings on record: Gynecologic cancer cell panel viability, ATPlite luminescence, 48 h; series mostly up to 57.5 µM. In short, it runs like this:
as §2

Another assay relates to PA-1. The assay is described as above. Conditions: Gynecologic cancer cell panel viability, ATPlite luminescence, 48 h; series mostly up to 57.5 µM. In short, it runs like this: as §2
A further assay concerns Tov-21-G. The description is as above. Conditions: Gynecologic cancer cell panel viability, ATPlite luminescence, 48 h; series mostly up to 57.5 µM. The gist of the method: as §2
The subject of another assay is Tov112D. The description is as above. Conditions: Gynecologic cancer cell panel viability, ATPlite luminescence, 48 h; series mostly up to 57.5 µM. The gist of the method: as §2
Assay [7] concerns Zika virus NS2B-NS3 protease (linked construct). Nature of the assay: Primary screen NINDS Rhodamine qHTS for Zika virus inhibitors (AID 1347160). Also: nearly all actives have a fitted effect of over 55% in size. In short, it runs like this:
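Purified linked NS2B-NS3 protease (NS2B hydrophilic domain joined to NS3 protease by flexible linker), 25 nM in 10 mM Tris-HCl pH 8.0, 0.01% Tween 20. Compounds titrated, 15 min preincubation at room temperature; 1.5 microM Rhodamine110 substrate, FITC fluorescence change over 15 min.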

Assay [8] deals with Phospholipid hydroperoxide glutathione peroxidase GPX4 (Homo sapiens) (UniProt P36969). Nature of the assay: Primary qHTS Assay for Inhibitors of Recombinant Selenoprotein Glutathione Peroxidase 4 (GPX4) (AID 1845192). Also: % is scaled to controls: 0 for no effect and ±100 for the full control effect; nearly all actives have a fitted effect of over 65% in size. The gist of the method: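 GR-coupled assay: recombinant GPX4 preincubated 30 min with compound at room temperature; final 200 nM GPX4, 1 mM GSH, 0.5 mM cumene hydroperoxide, 0.5 mM NADPH, 100 nM GR, 0.01% BSA, pH 7.5 Tris. NADPH fluorescence (340/450 nm) read at 0 and 15 min.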

Values without a mark were called inactive. Results filed as inconclusive are left out. Activity calls are given as the source filed them. Calls follow the shape of the dose curve; as a rule, active = well fitted curve in the direction sought with a large enough effect; inconclusive = small, poorly fitted or top-dose-only effect, or another doubt; inactive = no such curve, though single readings can be large; an effect the other way counts as inactive or inconclusive.

Chain of Phospholipid hydroperoxide glutathione peroxidase GPX4 (Homo sapiens) (P36969 whole entry, looked up): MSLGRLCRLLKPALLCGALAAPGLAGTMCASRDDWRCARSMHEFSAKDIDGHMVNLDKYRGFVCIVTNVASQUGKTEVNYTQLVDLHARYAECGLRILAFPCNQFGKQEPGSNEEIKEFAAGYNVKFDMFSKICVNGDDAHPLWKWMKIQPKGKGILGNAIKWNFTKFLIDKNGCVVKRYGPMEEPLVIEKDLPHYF
Chain of Glutathione peroxidase 1 (Homo sapiens) (P07203 whole entry, looked up): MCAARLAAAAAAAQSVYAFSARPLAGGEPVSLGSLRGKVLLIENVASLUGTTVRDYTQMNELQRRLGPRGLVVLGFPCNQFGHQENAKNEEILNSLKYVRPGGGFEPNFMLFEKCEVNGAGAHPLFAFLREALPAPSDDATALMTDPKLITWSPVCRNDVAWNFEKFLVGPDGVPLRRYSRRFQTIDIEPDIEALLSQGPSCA
Chain of Calcium and integrin-binding protein 1 (Homo sapiens) (Q99828 whole entry, looked up): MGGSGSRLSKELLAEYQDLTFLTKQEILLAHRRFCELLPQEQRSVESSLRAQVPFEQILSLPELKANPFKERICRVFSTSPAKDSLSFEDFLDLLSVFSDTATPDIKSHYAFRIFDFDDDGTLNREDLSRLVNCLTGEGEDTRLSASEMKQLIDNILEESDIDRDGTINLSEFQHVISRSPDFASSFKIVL

Turning to `CN1C(=O)C(Cc2ccc3ccccc3c2)N=C(c2ccc(O)cc2)c2cc(Cl)ccc21` (centres undefined), the Potency entry (in [1]; in assay [2]; in assay [4]; in assay [5]; in assay [6]; with C33A) was “inactive” in each case. The Potency entry in the assay with CAOV3, in the assay with CASKI, in the assay on Es-2, in the assay on Hek293T, in the assay with JEG-3 and in the assay on OV90 was “inactive” throughout. Moreover, the Potency entry in the assay with PA-1, in the assay with Tov-21-G and in the assay with Tov112D was “inactive” each time. Also, the outcome (in [3]; in the assay on HaCat) was inactive. The max response in the assay with NIH3T3 is -0.878%.
Turning to `C=C[C@H]1CN2CCC1C[C@H]2[C@H](O)c1ccnc2ccccc12` (some centres undefined), the Potency entry (in assay [7]; in [1]; in assay [8]; in assay [4]; in the assay with C33A; in the assay on CAOV3) was “inactive” each time. The Potency result with CASKI, in the assay with Es-2, in the assay with Hek293T, with JEG-3, in the assay with OV90 and in the assay on PA-1 was “inactive” throughout. The Potency entry in the assay on Tov-21-G and in the assay with Tov112D was “inactive” in each case. Further, the compound was classed as inactive in assay [3]. Further, the max response is -26.7% with HaCat and -5.71% with NIH3T3.
Regarding `O=C(N[C@H]1CN2CCC1CC2)c1cc2cccc(Cl)c2s1`, the Potency result in [7], in [2], in [8], in assay [4], in assay [5] and in assay [6] was “inactive” each time. The Potency entry with C33A, in the assay with CASKI, in the assay on Es-2, in the assay on Hek293T, in the assay on JEG-3 and with OV90 was “inactive” in each case. For the same compound, the Potency result in the assay with PA-1, with Tov-21-G and in the assay with Tov112D was “inactive” in each case. In addition, the call in [3] was inactive. Also, the max response with HaCat is -4.19%.
Turning to `Oc1ccc2c(c1)C13CCCC[C@H]1[C@@H](C2)N(CC1CCC1)CC3`, the Potency entry in assay [7], in assay [2], in assay [8], in assay [4], in [5] and in assay [6] was “inactive” throughout. In addition, the Potency result with C33A, in the assay on CAOV3, in the assay with CASKI, in the assay on Hek293T, in the assay on JEG-3 and in the assay with Tov-21-G was “inactive” throughout. Moreover, the Potency entry in the assay with Tov112D was “inactive”. Also, the result (in assay [3]; with HaCat) was inactive. Moreover, the max response with NIH3T3 is -7.5%.
Regarding `C=C1C(=O)O[C@@H]2[C@H]3C(=C)[C@@H](O)C[C@H]3C(=C)C[C@@H](O)[C@@H]12`, the Potency entry (in [1]; in [2]; in assay [8]; in [5]; in assay [6]; in the assay with C33A) was “inactive” in each case. Further, the Potency entry in the assay on CAOV3, in the assay on CASKI, with Es-2, with Hek293T, in the assay on JEG-3 and in the assay on OV90 was “inactive” in each case. Moreover, the Potency result in the assay on PA-1 and with Tov112D was “inactive” in each case. In addition, the result in assay [3] was inactive. Moreover, in assay [4], the Potency is 5.32 µM (active). Besides, the max response in the assay on HaCat was -4.6%.
On to `C/C=C1/CN2CC[C@]34C(=Nc5ccccc53)[C@@H]2C[C@@H]1[C@H]4C(=O)OC`, for which the Potency entry in assay [7], in assay [1], in assay [2], in [8], in assay [5] and in assay [6] was “inactive” each time. The Potency result in the assay on C33A, with CAOV3, with CASKI, with Es-2, in the assay on Hek293T and with JEG-3 was “inactive” each time. Moreover, the Potency entry in the assay on OV90, in the assay on PA-1, in the assay on Tov-21-G and in the assay with Tov112D was “inactive” throughout. In assay [3], the compound was called inactive. The max response was -0.364% with HaCat and -14.3% in the assay on NIH3T3.
